Screening data from PubChem.
JMJD2A Tudor inh = inhibitors of human JMJD2A Tudor domain; Potency, µM (series often up to 114 µM), actives largely listed as inhibitors; AID 504339; hit rate 4.4% among 390,000; AlphaScreen JMJD2A-Tudor / H3K4me3 peptide binding; note: nearly all actives have a fitted effect of over 50% in size
Sfp inh = blocks B. subtilis Sfp PPTase activity | AID 1490 | hit rate 3.5% among 310,000 | Potency, µM, hits mostly inhibitors | Biochemical Sfp PPTase activity, qHTS | Q9F4F7;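 note: the enzyme is Sfp with the accession as filed and its product quenches rhodamine fluorescence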
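Fluorescence-quenching assay with 15 nM Sfp, 5 uM rhodamine-CoA and 12.5 uM BHQ-2-labelled ybbR peptide in pH 7.6 Hepes/MgCl2 buffer. Enzyme was pre-incubated with compound for 15 min at room temperature. Rate was taken from the 30-min fluorescence change (525/598 nm).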
HP1b chromo inh = inhibitors of HP1-beta chromodomain binding to methylated histone tails. hit rate 0.56% among 390,000. AlphaScreen HP1-beta / biotin-H3K9me3 peptide binding. Potency, µM (highest dose often 114 µM), most hits filed as inhibitors. P83916; note: nearly all actives have a fitted effect of over 70% in size
Target sequence (P83916 whole entry, looked up): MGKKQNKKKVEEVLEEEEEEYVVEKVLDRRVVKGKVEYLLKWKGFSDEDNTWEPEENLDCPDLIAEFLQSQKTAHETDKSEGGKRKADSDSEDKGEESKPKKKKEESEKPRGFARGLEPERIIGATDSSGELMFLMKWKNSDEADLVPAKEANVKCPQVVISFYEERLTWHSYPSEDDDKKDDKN
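Compound inhibition of the preformed complex between 50 nM HP1-beta and 50 nM biotinylated H3K9me3 peptide was read by AlphaScreen. Buffer was PBS pH 7.4 with 0.01% Tween-20. Incubations ran 30 min at room temperature, with 10 ug/mL donor/acceptor beads.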
L3MBTL1 inh = inhibitors of human L3MBTL1 | Q9Y468 | AlphaScreen L3MBTL1–H3K9me1 peptide binding | Potency, µM (series often up to 57.1 µM), actives largely listed as inhibitors | hit rate 0.66% among 230,000 | AID 485360; note: nearly all actives have a fitted effect of over 60% in size
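AlphaScreen assay: L3MBTL1 (50 nM final) was preincubated 30 min at room temperature with biotinylated H3(1-15)K9me1 peptide (75 nM final), then 30 min with library compounds; streptavidin donor and nickel chelate acceptor beads (10 ug/mL final) added, 30 min dark.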
G9a inh = blocks human histone lysine methyltransferase G9a; hit rate 8.8% among 350,000; G9a H3K9 monomethylation, AlphaScreen, 2 h; Q96KQ7; Potency, µM (doses to about 102 µM), usual class: inhibitors; note: nearly all actives have a fitted effect of over 75% in size
Target sequence (Q96KQ7 913-1193 limits assumed): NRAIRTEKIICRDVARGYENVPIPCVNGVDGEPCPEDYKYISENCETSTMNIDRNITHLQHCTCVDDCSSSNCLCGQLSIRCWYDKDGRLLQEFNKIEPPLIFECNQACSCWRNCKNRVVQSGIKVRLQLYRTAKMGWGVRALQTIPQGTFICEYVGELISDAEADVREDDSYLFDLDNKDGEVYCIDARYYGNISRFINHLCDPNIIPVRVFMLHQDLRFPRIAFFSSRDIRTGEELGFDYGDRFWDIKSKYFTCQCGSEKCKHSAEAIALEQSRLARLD
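Chemiluminescent proximity detection of H3K9 monomethylation, read after 10 min bead incubation in the dark. Reaction: 20 nM G9a, 500 nM biotin-H3K9 peptide, 20 uM SAM cofactor, 2 h, room temperature, following 15 min enzyme-compound preincubation.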
BAZ2B inh = BAZ2B (human) inhibition; Q9UIF8; AlphaScreen BAZ2B-H3K14Ac peptide displacement; Potency, µM (top dose mostly 114 µM), actives largely listed as inhibitors; hit rate 4.4% among 360,000; note: nearly all actives have a fitted effect of over 60% in size
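Inhibition is scored as reduced AlphaScreen emission. The BAZ2B/b-H3(5-23)K14Ac complex (50 nM each) in PBS pH 7.4, 0.01% Tween-20 meets compound (up to 110 uM) for 30 min at RT before bead addition.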
Of the large screens only hits and unclear results are named; the others gave an inactive call. Only some compounds are listed: those with a hit (about 12% of all), similar ones and a draw of the others. Calls come from the whole dose curve; as a rule, active = well fitted curve in the direction sought with a large enough effect; inconclusive = small, poorly fitted or top-dose-only effect, or another doubt; inactive = no such curve, though single readings can be large; an effect the other way counts as inactive or inconclusive.

O=S(=O)(c1ccccc1)c1nc(-c2ccco2)oc1NCCCN1CCOCC1	Sfp inh inconclusive, G9a inh 14µM
CCOC(=O)C(=O)Cc1cccnn1	JMJD2A Tudor inh 3.55µM, HP1b chromo inh inconclusive (no result: Sfp inh, L3MBTL1 inh, G9a inh, BAZ2B inh)
CCOP(=O)(OCC)C(Nc1cccc(C(F)(F)F)c1)c1ccc(F)cc1 (stereo unspecified)	none
Cc1ccccc1C(=O)NC(=S)Nc1ccccc1[N+](=O)[O-]	G9a inh inconclusive, BAZ2B inh inconclusive
O=C(CCS(=O)(=O)c1ccccc1)N(CCCN1CCOCC1)c1nc2c(F)cccc2s1	G9a inh 14µM, BAZ2B inh inconclusive (no result: Sfp inh)
COc1ccc(S(=O)(=O)N=Nc2c(O)[nH]c3ccccc23)cc1	G9a inh 3.2µM (no result: L3MBTL1 inh)
COc1ccc(Cl)cc1NC(=O)c1cc2nc(-c3ccc(C)cc3)cc(C(F)(F)F)n2n1	none (no result: Sfp inh, L3MBTL1 inh)
COc1cccc(C(=O)N2CCN(Cc3ccc4c(c3)OCO4)CC2)c1OC	JMJD2A Tudor inh 7.94µM, G9a inh inconclusive, BAZ2B inh 79.4µM
NC(N)=N/N=C/c1cccc(Cl)c1Cl	G9a inh 18µM
CCOc1ccc(CCNC(=O)c2c3c(nc4ccccc24)C(=O)N(C2CCCCC2)C3)cc1	BAZ2B inh inconclusive (no result: Sfp inh, L3MBTL1 inh)
Cc1nc(SCC(=O)NCc2ccco2)c2c(C)c(C)sc2n1	none
Cc1ccc(C)c(NC(=O)C(=O)NCCc2csc3nc(-c4ccccc4C)nn23)c1	none (no result: Sfp inh, L3MBTL1 inh)
CC(C)(C)c1nc2ccc([N+](=O)[O-])cc2[nH]1	L3MBTL1 inh inconclusive, BAZ2B inh inconclusive
CC1=C(C)C(C)=C(C#N)C(=C(C#N)C#N)N1	G9a inh 39.8µM, BAZ2B inh inconclusive
COc1ccc(CCNC(=O)NCc2noc3ccc(C)cc23)c(OC)c1	none (no result: Sfp inh, L3MBTL1 inh)
Cc1ccc(S(=O)(=O)N=Nc2c(O)[nH]c3ccccc23)cc1C	JMJD2A Tudor inh 35µM, G9a inh 4.5µM (no result: L3MBTL1 inh)
COc1cccc(OC)c1OCCCCN1CCCC1	JMJD2A Tudor inh 7.9µM, HP1b chromo inh inconclusive, G9a inh inconclusive, BAZ2B inh inconclusive
O=C(CCc1ccc(S(=O)(=O)NC2CCCCC2)cc1)NCc1ccccn1	Sfp inh 39.8µM, G9a inh inconclusive
COc1cc(-n2c(-c3ccccc3)n[nH]c2=S)c(OC)cc1Cl	Sfp inh inconclusive, BAZ2B inh inconclusive (no result: G9a inh)
CC(=O)/C(=N/Nc1ccc([N+](=O)[O-])cc1)N1CCCc2ccccc21	JMJD2A Tudor inh inconclusive, HP1b chromo inh inconclusive, G9a inh 22.4µM, BAZ2B inh inconclusive (no result: L3MBTL1 inh)
Cc1cc(NN)nc2ccc(Cl)cc12	JMJD2A Tudor inh inconclusive, Sfp inh 11µM, G9a inh 14µM
CCOC(=O)C1CCN(Cc2nc3ccc(Cl)cc3n2CCO)CC1	JMJD2A Tudor inh 1.1µM, Sfp inh inconclusive, HP1b chromo inh 14µM, G9a inh inconclusive, BAZ2B inh 45µM
O=C1C(=O)N(c2ccc(O)cc2)C(c2ccccc2[N+](=O)[O-])/C1=C(\O)c1ccccc1 (stereo unspecified)	Sfp inh inconclusive, G9a inh 56µM
CCOCCCNC(=O)NC(C)c1c(-n2cccc2)sc2c1CCN(CC)C2 (stereo unspecified)	none (no result: Sfp inh, L3MBTL1 inh)
COC(=O)CSc1nnc(-c2ccc(S(=O)(=O)N3CCCC3)cc2)o1	none (no result: L3MBTL1 inh)
COC(=O)C1(Cc2ccccc2)NC(c2ccccc2C)C2C(=O)N(c3ccc4c(c3)OCO4)C(=O)C21 (stereo unspecified)	G9a inh 0.79µM
CC(=O)c1ccc(O)c(CSc2nncn2C)c1	BAZ2B inh inconclusive
CCOc1cccc2cc(-c3nc(-c4ccc(Cl)cc4)c(C)s3)c(=O)oc12	none (no result: Sfp inh, L3MBTL1 inh)
CCN(Cc1ccccc1)c1ccc(/C=C(\C#N)c2ccccn2)cc1	Sfp inh inconclusive, G9a inh 50µM
Cc1cc(=O)[nH]c(NN)n1	Sfp inh 44.7µM (no result: L3MBTL1 inh, G9a inh)
COC(=O)CNC(=S)NC(=O)c1ccc(C(C)(C)C)cc1	G9a inh 18µM
COc1cc(/C=C(\C#N)C(N)=O)cc(CSc2nc3ccccc3s2)c1O	G9a inh 5µM (no result: JMJD2A Tudor inh, HP1b chromo inh, L3MBTL1 inh, BAZ2B inh)
Cc1ccc(S(=O)(=O)Nc2cc3c(cc2C)n(C)c(=O)c(=O)n3C)c(C)c1	none (no result: Sfp inh, L3MBTL1 inh)
COc1ccc(NS(=O)(=O)c2cc(OC)ccc2OC)cc1	none (no result: Sfp inh, L3MBTL1 inh, G9a inh, BAZ2B inh)
CCC(Sc1nnc(C)n2c1cc1occc12)C(=O)Nc1ccccc1OC (stereo unspecified)	none (no result: Sfp inh, L3MBTL1 inh)
COc1ccc(C2C(C#N)=C(N)Oc3cc(O)ccc32)cc1Cl (stereo unspecified)	G9a inh inconclusive
CCOc1ccccc1-n1c(=S)sc2c(=O)n(-c3ccccc3)c(=S)[nH]c21	JMJD2A Tudor inh 79µM (no result: L3MBTL1 inh)
N#CC1=C2Nc3ccccc3N2C(=O)NC1(c1ccccc1)C(F)(F)F (stereo unspecified)	JMJD2A Tudor inh 56µM, HP1b chromo inh inconclusive (no result: L3MBTL1 inh)
O=C(CS(=O)(=O)c1cccc2nsnc12)NCc1ccccc1	none (no result: Sfp inh, L3MBTL1 inh)
COc1ccc(-c2nc(CSCC(=O)NCCc3ccc(C)cc3)c(C)o2)cc1OC	G9a inh inconclusive, BAZ2B inh inconclusive (no result: Sfp inh, L3MBTL1 inh)
